# Measurements as given in PubChem BioAssay (NCATS).
# Inconclusive results are not listed. Entries that show only a call come without a potency. Active and inactive are the calls of the source. Unless noted, calls come from the whole dose curve; as a rule, active = well fitted curve in the direction sought with a large enough effect; inconclusive = small, poorly fitted or top-dose-only effect, or another doubt; inactive = no such curve, though single readings can be large; an effect the other way counts as inactive or inconclusive.
# How the values were obtained:
# [1] = AP1 Signaling Pathway (AID 357; active = well fitted curve in either direction with a large enough effect, not every such curve was filed as active;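 note: ME-180 reporter cells stimulated with EGF at its EC50 level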)
# Method in brief: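 Beta-lactamase reporter under AP-1 response element, ME-180 background. Stimulus: EC50 EGF. Compound exposure 5 h, 37 °C. Detection: CCF4, 2.5 h RT, 460/530 nm. Values: AC50 from titration.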
# [2] = target: Cytochrome P450 1A2 (Homo sapiens) (UniProt P05177); assay: p450-cyp1a2 (AID 410; calls by dose curve)
# Method in brief: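 Inhibition was calculated relative to 57 uM furafylline (full inhibition). The reaction used human CYP1A2 at 20nM with Luciferin-ME at its Km, 100uM, driven by an NADPH-regenerating system for 60 min at room temperature.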
# [3] = NFAT Signaling Pathway (AID 444; active = well fitted curve in either direction with a large enough effect, not every such curve was filed as active;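 note: carbachol stimulus at about its EC50 of 1 µM final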); details: Jurkat NFAT-bla M1, carbachol, beta-lactamase ratio, 5 h; at 17.2 µM (top of the series) unless noted
# Method in brief: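 Jurkat cells with NFAT-driven β-lactamase reporter and co-expressed M1 receptor, stimulated with carbachol (final 1 uM, ~EC50), compound titration, 5 h at 37 °C. CCF4 loaded 1 h at RT; 460/530 nm ratio gave %activity and AC50.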
# [4] = Stat Signaling Pathway (AID 446; active = well fitted curve in either direction with a large enough effect, not every such curve was filed as active;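 note: ME-180 cervical cancer cells given 40 pM IL-6 alongside compound; SIE-controlled beta-lactamase reporter measured as 460/530 nm FRET emission ratio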)
# Method in brief: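 ME-180 cells carrying a SIE-driven beta-lactamase reporter are stimulated with 40 pM IL-6 for 5 h at 37C in the presence of compound. The 460/530 nm FRET substrate ratio is read after 2.5 h at RT. Data are normalised to 300 pM IL-6 and to 125 nM JAK inhibitor controls.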
# [5] = target: Mitogen-activated protein kinase 10 (Mus musculus) (UniProt Q61831); assay: JNK3 AlphaScreen Assay (AID 530; active = well fitted curve in either direction with a large enough effect, not every such curve was filed as active;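 note: kinase came from lysate of stimulated human HepG2 cells; signal reports phosphorylation of biotinylated GST-cJun 1-79 at Ser73 with 10 µM ATP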)
# Method in brief: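 qHTS format: compounds tested as titrations against IL-1beta/TNF-alpha-activated HepG2 lysate JNK3 with biotin-GST-cJun substrate and 10 uM ATP at room temperature. Loss of anti-phospho-cJun AlphaScreen signal indicates inhibition.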
# [6] = target: 3',5'-cyclic-AMP phosphodiesterase 4B (Homo sapiens) (UniProt Q07343); assay: qHTS Assay for Inhibitors of PDE-IV (AID 607; active = well fitted activation curve with a large enough effect in the main read-out, with a control signal flat, not every such curve was filed as active)
# Method in brief: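 HEK293 ACTOne cells with CNG channel (1000/well), endogenous PDE4; membrane potential dye, compounds up to 22.9 uM final. Fluorescence Ex 535/Em 590; RO 20-1724 (100 uM final) as reference.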
# [7] = qHTS Assay for Lipid Storage Modulators (AID 1519; calls by dose curve); details: Drosophila S3 cells, BODIPY lipid droplet/cell ratio, laser cytometry, cells loaded with oleic acid; for activity change, negative = inhibition: at 25.7 µM (top of the series)
# Method in brief: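 Cells seeded at 5,000 per well were treated with compounds over a concentration series and loaded with oleic acid (400 uM, as added). Lipid droplet fluorescence (488 nm excitation, 500-530 nm channel) was read by laser-scanning cytometry and normalized to 20 uM Triacsin C.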
# [8] = target: ATP-dependent 6-phosphofructokinase (Trypanosoma brucei brucei) (UniProt O15648); assay: qHTS Assay to Find Inhibitors of T. brucei phosphofructokinase: hit validation (AID 492961)
# Method in brief: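 Luminescence from ADP-Glo reports ADP generated as T. brucei PFK (1.25 nM) phosphorylates 0.5 mM fructose-6-phosphate using 0.1 mM ATP. Reactions ran 45 min at room temperature, pH 8.0.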
# [9] = target: Ubiquitin carboxyl-terminal hydrolase 1 (Homo sapiens) (UniProt O94782); assay: Inhibitors of USP1/UAF1: Pilot qHTS (AID 504865);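 note: rhodamine fluorescence freed from ubiquitin-rhodamine substrate followed over time; top concentration of the series differs between compounds; nearly all actives have a fitted effect of over 35% in size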
# Method in brief: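 USP1/UAF1 complex (1nM) preincubated with compound 15 min at room temperature, then Ub-Rho substrate (150nM final) added. Fluorescence read kinetically at 480/540 nm, 6 reads every 60 seconds. Buffer: 50mM HEPES pH 7.8, 0.5mM EDTA, 0.1 mg/ml BSA, 1mM TCEP, 0.01% Tween-20.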
# [10] = target: Luciferin 4-monooxygenase (Photinus pyralis) (UniProt P08659); assay: Biochemical firefly luciferase enzyme assay for NPC (AID 624030);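 note: purified P. pyralis luciferase at 10 nM with luciferin and ATP substrate; nearly all actives have a fitted effect of over 70% in size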
# Method in brief: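 Purified P. pyralis luciferase at 10 nM in 50 mM Tris Acetate (final), luminescence read within 5 minutes of enzyme addition to compounds. Activity normalised to PTC124 versus DMSO; concentration-response curves classed by r2, magnitude and activity.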
# [11] = S16 Schwann cell PMP22 intronic element firefly luciferase assay (AID 624032); note: nearly all actives have a fitted effect of over 30% in size
# Method in brief: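 Rat S16 Schwann cells stably carrying firefly luciferase driven by a PMP22 intronic element, in 10% FBS, treated 24 h at 37 C. ONE-Glo luminescence normalized to PTC124 control and DMSO (0%); curves classed by r2, magnitude and activity.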
# [12] = qHTS profiling for inhibitors of Plasmodium falciparum proliferation (AID 504749); note: nearly all actives have a fitted effect of over 60% in size; details: P. falciparum in erythrocytes, SYBR Green DNA, 72 h, at 12.8 µM (top of the series)
# Method in brief: (§1)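 Readout was DNA-dye fluorescence from lysed cultures, ex 485/em 535 nm. Parasitized red cells had grown 72 h with compound; data scaled between 0.29 uM artemisinin and DMSO wells and corrected using vehicle-only plates.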
# CP191 = assay: as above; details: P. falciparum in erythrocytes, SYBR Green DNA, 72 h; series mostly up to 12.8 µM
# Method in brief: as §1
# CP217 = assay: as above; details: P. falciparum in erythrocytes, SYBR Green DNA, 72 h; series mostly up to 12.8 µM
# Method in brief: as §1
# CP250 = assay: as above; details: P. falciparum in erythrocytes, SYBR Green DNA, 72 h; series mostly up to 12.8 µM
# Method in brief: as §1
# CP256 = assay: as above; details: P. falciparum in erythrocytes, SYBR Green DNA, 72 h; series mostly up to 12.8 µM
# Method in brief: as §1
# FAB9 = assay: as above; details: P. falciparum in erythrocytes, SYBR Green DNA, 72 h; series mostly up to 12.8 µM
# Method in brief: as §1
# JCK = assay: as above; details: P. falciparum in erythrocytes, SYBR Green DNA, 72 h; series mostly up to 12.8 µM
# Method in brief: as §1
# [13] = measured here: cell count channel max response
# [14] = measured here: lipid channel max response
# 3',5'-cyclic-AMP phosphodiesterase 4B (Homo sapiens), sequence (Q07343 whole entry, looked up): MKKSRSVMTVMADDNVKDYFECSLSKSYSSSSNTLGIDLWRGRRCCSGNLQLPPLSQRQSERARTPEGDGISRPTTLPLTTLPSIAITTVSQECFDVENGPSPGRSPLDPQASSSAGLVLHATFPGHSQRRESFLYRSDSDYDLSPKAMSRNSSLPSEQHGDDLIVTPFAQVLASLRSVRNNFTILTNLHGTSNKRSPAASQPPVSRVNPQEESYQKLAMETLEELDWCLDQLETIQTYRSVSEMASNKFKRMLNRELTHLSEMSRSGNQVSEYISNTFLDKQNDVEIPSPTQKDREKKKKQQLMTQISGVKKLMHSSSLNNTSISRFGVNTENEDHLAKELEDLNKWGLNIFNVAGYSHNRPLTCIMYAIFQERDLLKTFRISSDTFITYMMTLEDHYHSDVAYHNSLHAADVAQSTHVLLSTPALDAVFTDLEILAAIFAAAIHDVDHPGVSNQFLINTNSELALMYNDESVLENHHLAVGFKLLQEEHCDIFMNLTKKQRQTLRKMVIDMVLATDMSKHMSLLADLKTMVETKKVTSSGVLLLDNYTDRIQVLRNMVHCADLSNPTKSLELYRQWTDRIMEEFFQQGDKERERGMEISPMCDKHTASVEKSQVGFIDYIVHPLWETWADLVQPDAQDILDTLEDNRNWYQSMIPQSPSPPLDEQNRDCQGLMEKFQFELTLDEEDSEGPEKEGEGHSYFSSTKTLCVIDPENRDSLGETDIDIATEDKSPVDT
# Ubiquitin carboxyl-terminal hydrolase 1 (Homo sapiens), sequence (O94782 whole entry, looked up): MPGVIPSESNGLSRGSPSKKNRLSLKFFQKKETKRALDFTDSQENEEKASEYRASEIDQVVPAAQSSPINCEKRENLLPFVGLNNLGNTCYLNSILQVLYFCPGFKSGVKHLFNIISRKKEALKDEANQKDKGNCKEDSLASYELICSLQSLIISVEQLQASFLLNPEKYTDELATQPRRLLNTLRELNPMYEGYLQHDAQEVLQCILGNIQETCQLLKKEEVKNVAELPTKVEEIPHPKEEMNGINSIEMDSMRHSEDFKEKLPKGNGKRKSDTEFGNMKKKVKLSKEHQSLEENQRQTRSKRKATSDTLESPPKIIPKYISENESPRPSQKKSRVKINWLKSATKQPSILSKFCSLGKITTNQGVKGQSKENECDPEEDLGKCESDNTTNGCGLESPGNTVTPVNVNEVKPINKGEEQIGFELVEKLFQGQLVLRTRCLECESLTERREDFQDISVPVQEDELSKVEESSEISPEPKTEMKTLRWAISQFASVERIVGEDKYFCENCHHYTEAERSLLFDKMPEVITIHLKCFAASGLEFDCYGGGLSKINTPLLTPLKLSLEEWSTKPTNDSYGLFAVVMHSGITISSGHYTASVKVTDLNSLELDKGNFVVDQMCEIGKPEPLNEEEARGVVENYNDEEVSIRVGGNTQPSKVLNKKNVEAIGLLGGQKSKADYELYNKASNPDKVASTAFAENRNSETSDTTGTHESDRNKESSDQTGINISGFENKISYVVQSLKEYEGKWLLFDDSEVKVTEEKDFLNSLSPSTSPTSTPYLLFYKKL
# Cytochrome P450 1A2 (Homo sapiens), sequence (P05177 whole entry, looked up): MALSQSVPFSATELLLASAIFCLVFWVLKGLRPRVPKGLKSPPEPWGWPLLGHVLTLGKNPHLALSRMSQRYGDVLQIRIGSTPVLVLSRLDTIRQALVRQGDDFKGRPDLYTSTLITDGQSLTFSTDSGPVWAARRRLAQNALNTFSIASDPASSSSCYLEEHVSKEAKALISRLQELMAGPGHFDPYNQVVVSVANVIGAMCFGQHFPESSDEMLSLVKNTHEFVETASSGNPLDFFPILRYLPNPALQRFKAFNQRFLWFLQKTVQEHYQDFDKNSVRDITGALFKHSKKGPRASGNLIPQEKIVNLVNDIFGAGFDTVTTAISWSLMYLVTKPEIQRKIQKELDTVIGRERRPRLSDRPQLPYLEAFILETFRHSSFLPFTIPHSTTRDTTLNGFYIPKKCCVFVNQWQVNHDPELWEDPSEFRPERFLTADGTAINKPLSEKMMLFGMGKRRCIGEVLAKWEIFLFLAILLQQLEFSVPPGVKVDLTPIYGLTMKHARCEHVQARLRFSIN
# Luciferin 4-monooxygenase (Photinus pyralis), sequence (P08659 whole entry, looked up): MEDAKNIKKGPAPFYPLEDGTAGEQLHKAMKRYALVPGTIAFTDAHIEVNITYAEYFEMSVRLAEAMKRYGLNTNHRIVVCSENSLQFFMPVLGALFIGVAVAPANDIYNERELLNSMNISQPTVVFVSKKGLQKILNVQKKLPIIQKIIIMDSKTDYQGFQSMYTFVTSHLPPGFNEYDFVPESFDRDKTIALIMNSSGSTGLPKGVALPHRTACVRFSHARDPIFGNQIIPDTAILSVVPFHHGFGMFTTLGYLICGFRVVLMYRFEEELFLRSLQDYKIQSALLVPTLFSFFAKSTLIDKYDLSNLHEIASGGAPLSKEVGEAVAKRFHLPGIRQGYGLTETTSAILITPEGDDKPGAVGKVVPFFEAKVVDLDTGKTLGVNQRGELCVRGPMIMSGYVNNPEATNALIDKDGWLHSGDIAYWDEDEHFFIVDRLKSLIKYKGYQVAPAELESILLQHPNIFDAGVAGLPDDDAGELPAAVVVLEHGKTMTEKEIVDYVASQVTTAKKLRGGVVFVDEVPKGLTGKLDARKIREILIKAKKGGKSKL
# ATP-dependent 6-phosphofructokinase (Trypanosoma brucei brucei), sequence (O15648 whole entry, looked up): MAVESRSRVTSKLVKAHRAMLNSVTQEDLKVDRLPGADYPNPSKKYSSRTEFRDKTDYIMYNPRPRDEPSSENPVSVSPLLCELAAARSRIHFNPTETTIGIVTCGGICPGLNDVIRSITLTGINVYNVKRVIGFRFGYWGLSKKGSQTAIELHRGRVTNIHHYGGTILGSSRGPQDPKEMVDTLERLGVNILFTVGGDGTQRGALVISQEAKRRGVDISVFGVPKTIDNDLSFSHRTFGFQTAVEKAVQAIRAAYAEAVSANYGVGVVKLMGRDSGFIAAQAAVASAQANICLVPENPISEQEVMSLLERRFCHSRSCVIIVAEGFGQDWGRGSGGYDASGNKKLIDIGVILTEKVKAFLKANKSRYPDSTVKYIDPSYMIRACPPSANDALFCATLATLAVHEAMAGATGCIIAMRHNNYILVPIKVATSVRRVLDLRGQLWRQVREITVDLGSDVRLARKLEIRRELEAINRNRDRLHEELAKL
smiles,measurement,setting,value
NC(=O)c1cc[n+](CC2=C(C(=O)[O-])N3C(=O)[C@@H](NC(=O)Cc4cccs4)[C@@H]3SC2)cc1,outcome,[1],inactive
same,Potency,[2],inactive
same,"activity change, negative = inhibition",[3],-11% (inactive)
same,outcome,[4],inactive
same,Potency,[5],inactive
same,outcome,[6],inactive
same,"activity change, negative = inhibition",[7],-1.16% (inactive)
same,max response,[7]; [13],-15%
same,max response,[7]; [14],-16.9%
same,outcome,[8],inactive
same,Potency,[9],inactive
same,Potency,[10],inactive
same,Potency,[11],inactive
same,"activity, negative = inhibition",[12]; parasite line A,-3.3% (inactive)
same,"activity, negative = inhibition",[12]; parasite line B,1.86% (inactive)
same,Potency,CP191,inactive
same,Potency,CP217,inactive
same,Potency,CP250,inactive
same,Potency,CP256,inactive
same,Potency,FAB9,inactive
same,Potency,JCK,inactive
CC(C)(CO)[C@H](O)C(=O)NCCCO,outcome,[1],inactive
same,Potency,[2],inactive
same,"activity change, negative = inhibition",[3],9.07% (inactive)
same,outcome,[4],inactive
same,Potency,[5],inactive
same,outcome,[6],inactive
same,"activity change, negative = inhibition",[7],-3.05% (inactive)
same,max response,[7]; [13],-6.65%
same,max response,[7]; [14],-8.62%
same,Potency,[9],inactive
CC(=O)N(C[C@@H](O)CO)c1c(I)c(C(=O)NC[C@@H](O)CO)c(I)c(C(=O)NC[C@@H](O)CO)c1I,outcome,[1],inactive
same,Potency,[2],inactive
same,"activity change, negative = inhibition",[3],-8.29% (inactive)
same,outcome,[4],inactive
same,Potency,[5],inactive
same,outcome,[6],inactive
same,"activity change, negative = inhibition",[7],-2.6% (inactive)
same,max response,[7]; [13],-16.6%
same,max response,[7]; [14],-19.4%
same,Potency,[9],inactive
